For ten molecules, Potency and outcome results are on record in PubChem BioAssay (Tox21).

“And” between values parts separate entries of the source, which are not always exact repeats. Equal values may be shown once. Records with an inconclusive call do not appear. Where a structure was tested more than once in an assay, its records may differ in their call. The source made the active and inactive calls. Unless noted, the call rests on the fitted dose curve; in most records, active means well fitted curve in the direction sought with a large enough effect in the repeat runs; inconclusive means weak or mixed curves; inactive means no such curve, though single readings can be large; an effect the other way counts as inactive or inconclusive.

Assay [1] in a line: qHTS assay to identify small molecule agonists of the vitamin D receptor (VDR) signaling pathway - cell viability counter screen (AID 743224). Further: nearly all actives have a fitted effect of over 50% in size. The essentials: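 Plated VDR-bla cells (4 h, 37C) received compound, incubated 16 h, then LiveBLAzer substrate 2 h RT; CellTiter-Glo added afterwards, luminescence read at 30 min.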
A short description of assay [2]: qHTS assay to identify small molecule antagonists of the vitamin D receptor (VDR) signaling pathway - cell viability counter screen (AID 743225). Further: nearly all actives have a fitted effect of over 50% in size. The essentials:
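Cells (VDR-UAS-bla HEK 293T) are plated, rested 4 h at 37C, dosed with compound and 3 nM final 1-alpha,25-dihydroxy vitamin D3, and incubated 16 h. Viability is taken from CellTiter-Glo luminescence in the reporter wells.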
For orientation: In qHTS, concentration-response curves come from the screen itself.

The nature of assay [3]: qHTS assay to identify small molecule agonists of the NFkB signaling pathway (AID 1159509; active means well fitted curve in the direction sought with a large enough effect in the signal ratio in the repeat runs, not every such curve was filed as active; the % refers to the signal ratio). The essentials:
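After overnight attachment, reporter cells received test compounds, DMSO or positive controls and were incubated 5 hr at 37 C. FRET substrate was then added for 1.5 hr at room temperature before dual-emission fluorescence reading.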

Assay [4] in a line: qHTS assay to identify small molecule agonists of the NFkB signaling pathway - cell viability counter screen (AID 1159515; calls by dose curve; further: nearly all actives have a fitted effect of over 55% in size). Summed up: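 Using the same wells as the NFkB reporter read, ME-180 NFkB-bla cells given compounds for 5 hr were assessed for viability via CellTiter-Glo, with luminescence taken after a 30 min room-temperature incubation.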
Assay [5] in a line: qHTS assay to identify small molecule agonists of the endoplasmic reticulum stress response signaling pathway (AID 1159516; active means well fitted activation curve with a large enough effect in the signal ratio in the repeat runs, not every such curve was filed as active; the % refers to the signal ratio). Summed up:
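An ESRE-bla HeLa cell assay: compounds were pin-transferred from DMSO onto overnight-plated cells and left 5 hr at 37 C. Substrate was then loaded for 2 hr at room temperature before reading fluorescence at 460 nm and 530 nm.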

Assay [6] can be described thus: qHTS assay to identify small molecule agonists of the endoplasmic reticulum stress response signaling pathway - cell viability counter screen (AID 1159517; calls by dose curve;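 further: HeLa cells carrying an ER stress response element beta-lactamase reporter; nearly all actives have a fitted effect of over 50% in size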). Summed up: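 Counter-screen wells were identical to the reporter wells. Cells were plated at 1,500 per well and dosed for 5 hr, then read for luminescence 30 min after CellTiter-Glo addition.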
The nature of assay [7]: qHTS assay to identify small molecule antagonists of the retinoid-related orphan receptor gamma (ROR-gamma) signaling pathway - cell viability counter screen (AID 1159520). Further: nearly all actives have a fitted effect of over 50% in size. The essentials:
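Tet-on ROR gamma CHO cells were given compounds for 2 hr, then doxycycline hyclate at 1 uM final, and incubated 16 hr at 37 C. Viability was measured as ATP content by CellTiter-Glo luminescence.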

In assay [8] the target is Nuclear receptor ROR-gamma (Homo sapiens) (UniProt P51449). Put plainly: qHTS assay to identify small molecule antagonists of the retinoid-related orphan receptor gamma (ROR-gamma) signaling pathway (AID 1159521; further: nearly all actives have a fitted effect of over 50% in size; further: potency means the concentration at half of the fitted maximal effect). The essentials:
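RORγ antagonism is scored from reduced reporter luminescence in Tet-on CHO cells. Induction used 1 uM final doxycycline hyclate for 16 h at 37 C, following a 2 h compound exposure.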

The nature of assay [9]: qHTS assay to identify small molecule agonists of the AP-1 signaling pathway - cell viability counter screen (AID 1159525; calls by dose curve; further: nearly all actives have a fitted effect of over 55% in size). The essentials: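 AP-1-bla ME-180 cells in Opti-MEM with 0.5% dialyzed FBS, compound exposure 5 h at 37 C in 15-point titration. Viability read in the same wells as ATP content by CellTiter-Glo luminescence, normalised to tetra-n-octylammonium bromide and DMSO controls.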

The nature of assay [10]: qHTS assay to identify small molecule agonists of the AP-1 signaling pathway (AID 1159526; calls by dose curve).
Assay [11] is described as follows: qHTS assay to identify small molecule agonists of the RXR signaling pathway - cell viability counter screen (AID 1159529). Further: nearly all actives have a fitted effect of over 50% in size. The essentials: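 Cell viability is measured by CellTiter-Glo luminescence, 30 min at room temperature, in wells already read for beta-lactamase. Engineered HEK 293T cells (RXR-alpha-UAS-bla) are dosed 16 hr at 37 C. Tetraoctyl ammonium bromide serves as positive control.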

Assay [12] in a line: qHTS assay to identify small molecule antagonists of the retinoid acid receptor (RAR) signaling pathway - cell viability counter screen (AID 1159551). Further: nearly all actives have a fitted effect of over 35% in size. The essentials:
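Retinol-stimulated (1 uM final) C3RL4 cells, compound 6 h, 37 C; readout CellTiter-Glo luminescence (ATP) after 30 min RT incubation.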

A short description of assay [13]: qHTS assay to identify small molecule antagonists of the retinoic acid receptor (RAR) signaling pathway (AID 1159552; further: nearly all actives have a fitted effect of over 50% in size; further: potency means the concentration at half of the fitted maximal effect). The essentials: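 Quantitative HTS in C3RL4 RARE-luciferase reporter cells. Compounds were added with 1 uM (final) retinol; luminescence was read after 6 hr.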
Assay [14] can be described thus: qHTS assay to identify small molecule agonists of the retinoic acid receptor (RAR) signaling pathway (AID 1159553). Further: potency means the concentration at half of the fitted maximal effect. The following applies: C3RL4 RARE luciferase reporter, agonist, 6 h; activation: at 73.3 µM (top of the series) unless noted. Summed up: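 Reporter readout comes from luciferase under RARE control in C3RL4 cells; compound exposure lasts 6 hr at 37 C in 5% CO2, and luminescence is recorded following a 30 min room-temperature incubation with reagent.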

The target in assay [15] is Retinoic acid receptor RXR-alpha (Homo sapiens) (UniProt P19793). Put plainly: qHTS assay to identify small molecule agonists of the RXR signaling pathway (AID 1159527; calls by dose curve; further: nearly all actives have a fitted effect of over 35% in size). The essentials:
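qHTS of the Tox21 10K library in GeneBLAzer RXR-alpha HEK 293T cells carrying a beta-lactamase reporter […]; 16 hr treatment, 9-cis retinoic acid as agonist control, FRET read-out.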

Chain of Retinoic acid receptor RXR-alpha (Homo sapiens) (P19793 whole entry, looked up): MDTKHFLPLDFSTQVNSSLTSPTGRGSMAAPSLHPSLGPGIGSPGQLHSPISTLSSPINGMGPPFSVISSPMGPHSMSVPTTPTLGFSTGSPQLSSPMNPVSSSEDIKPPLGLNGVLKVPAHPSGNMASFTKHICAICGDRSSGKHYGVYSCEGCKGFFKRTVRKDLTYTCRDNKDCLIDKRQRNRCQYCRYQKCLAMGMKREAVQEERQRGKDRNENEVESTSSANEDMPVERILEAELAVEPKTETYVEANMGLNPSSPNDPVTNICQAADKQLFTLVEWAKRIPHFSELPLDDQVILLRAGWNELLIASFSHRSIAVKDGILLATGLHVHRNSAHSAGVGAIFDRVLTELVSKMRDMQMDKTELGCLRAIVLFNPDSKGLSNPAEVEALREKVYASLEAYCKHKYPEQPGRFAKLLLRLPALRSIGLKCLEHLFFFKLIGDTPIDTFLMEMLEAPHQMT

For the molecule `Nc1ccc(-c2ccccc2)cc1`, the Potency entry in assay [1], in [2], in [4], in assay [6], in assay [7] and in assay [8] was “inactive” throughout. Further, the Potency result in [9], in assay [11] and in assay [12] was “inactive” each time. In addition, the call in assay [3], in assay [5] and in assay [10] was inactive. Also, the Potency in assay [13] is 62.8 µM (active) and inactive; in assay [14], 35.3 µM (active) and 9.69 µM (active).

Take `Cc1c(COC(=O)[C@@H]2[C@H](/C=C(\Cl)C(F)(F)F)C2(C)C)cccc1-c1ccccc1`: the Potency result in [1], in [2], in assay [4], in [6], in assay [7] and in assay [9] was “inactive” each time. For the same molecule, the Potency entry in assay [11], in assay [12], in assay [13] and in assay [14] was “inactive” in each case. In addition, the outcome in [3], in [5] and in assay [10] was inactive. Besides, the Potency in assay [8] was 23.8 µM (active) and inactive.

As for `O=C(O)C(F)(F)C(F)(F)C(F)(F)C(F)(F)C(F)(F)C(F)(F)C(F)(F)F`, the Potency result in assay [1], in assay [4], in [6], in [7], in assay [8] and in [9] was “inactive” each time. In addition, the Potency result in assay [15] and in [11] was “inactive” throughout. In addition, the molecule was called inactive in [3], in [5] and in [10].

As for `CC(C)(OOC(C)(C)c1ccccc1)c1ccccc1`, the Potency entry in assay [2], in assay [4], in assay [6], in [7], in assay [8] and in assay [9] was “inactive” in each case. Besides, the Potency result in [13] and in assay [14] was “inactive” each time. Further, the result in assay [3], in [5] and in assay [10] was inactive.

`C#C[C@]1(O)CC[C@H]2[C@@H]3CCC4=CC(=O)CC[C@]4(C)[C@H]3CC[C@@]21C`: the Potency entry in [1], in [2], in [4], in assay [6], in assay [7] and in [8] was “inactive” each time. The Potency entry in assay [9], in assay [11], in assay [12], in assay [13] and in assay [14] was “inactive” each time. Besides, the outcome in [3], in assay [5] and in [10] was inactive.

Consider `CN(C)c1ccc(C(=O)c2ccc(N(C)C)cc2)cc1`, for which the Potency entry in [1], in assay [2], in assay [4], in [6], in assay [7] and in assay [8] was “inactive” each time. The Potency entry in assay [9], in assay [15], in assay [11] and in assay [13] was “inactive” in each case. Also, the molecule was classed as inactive in assay [3], in [5] and in assay [10]. Also, in [14], the Potency is 1.21 µM (active) and 1.22 µM (active).

As for `S=C1NCCN1`, the Potency result in [1], in assay [2], in assay [4], in [6], in [7] and in [8] was “inactive” each time. For the same molecule, the Potency entry in assay [9], in [15], in assay [11], in assay [13] and in assay [14] was “inactive” each time. Moreover, the result in assay [3], in assay [5] and in [10] was inactive.

In the case of `CCOc1cc(C=O)ccc1O`, the Potency result in assay [1], in assay [2], in assay [4], in assay [6], in assay [7] and in assay [8] was “inactive” throughout. Moreover, the Potency result in assay [9], in assay [11], in assay [12], in assay [13] and in assay [14] was “inactive” in each case. Moreover, the result in [3], in [5] and in assay [10] was inactive.

Turning to `Cc1cccc(N)c1N`, the Potency entry in assay [1], in [2], in assay [4], in assay [6], in [7] and in assay [8] was “inactive” in each case. Moreover, the Potency entry in [9], in assay [11] and in assay [13] was “inactive” in each case. Besides, the call in assay [3], in assay [5] and in [10] was inactive. For the same molecule, in assay [14], the Potency was 1.05 µM (active) and 2.43 µM (active).

For `CCCCNC(=O)n1c(NC(=O)OC)nc2ccccc21`, the Potency entry in assay [1], in assay [2], in assay [4], in [6], in [7] and in assay [8] was “inactive” each time. Moreover, the Potency entry in assay [9], in assay [15], in assay [11] and in assay [13] was “inactive” throughout. In addition, the molecule was called inactive in assay [3], in assay [5] and in [10]. In addition, the Potency in assay [14] was 13.6 µM (active).
